ChEMBL document CHEMBL3433997, “St. Jude Leishmania screening dataset” (2016)

Key:
Format in all cases: functional
[1] = target: Solute carrier family 2, facilitated glucose transporter member 1 (Homo sapiens) (UniProt P11166); assay: ST_JUDE_LEISH: Cytotoxicity at 2uM final concentration against transgenic Leishmania Mexicana promastigotes LmGLUT1 that are glucose transport deficient and complemented with the human glucose transporter GLUT1. Activity is measured by DNA content using SYBR green in vitro
[2] = target: Hexose transporter 1 (Plasmodium falciparum) (UniProt O97467); assay: ST_JUDE_LEISH: Cytotoxicity at 2uM final concentration against transgenic Leishmania Mexicana promastigotes LmPfHT that are glucose transport deficient and complemented with the Plasmodium falciparum hexose transporter. Activity is measured by DNA content using SYBR green in vitro
[3] = target: Glucose transporter (Leishmania mexicana) (UniProt O61059); assay: ST_JUDE_LEISH: Cytotoxicity at 2uM final concentration against transgenic Leishmania Mexicana promastigotes LmGT2 that are glucose transport deficient and complemented with the L. Mexicana glucose transporter 2. Activity is measured by DNA content using SYBR green in vitro

Chain of Solute carrier family 2, facilitated glucose transporter member 1 (Homo sapiens) (P11166 whole entry): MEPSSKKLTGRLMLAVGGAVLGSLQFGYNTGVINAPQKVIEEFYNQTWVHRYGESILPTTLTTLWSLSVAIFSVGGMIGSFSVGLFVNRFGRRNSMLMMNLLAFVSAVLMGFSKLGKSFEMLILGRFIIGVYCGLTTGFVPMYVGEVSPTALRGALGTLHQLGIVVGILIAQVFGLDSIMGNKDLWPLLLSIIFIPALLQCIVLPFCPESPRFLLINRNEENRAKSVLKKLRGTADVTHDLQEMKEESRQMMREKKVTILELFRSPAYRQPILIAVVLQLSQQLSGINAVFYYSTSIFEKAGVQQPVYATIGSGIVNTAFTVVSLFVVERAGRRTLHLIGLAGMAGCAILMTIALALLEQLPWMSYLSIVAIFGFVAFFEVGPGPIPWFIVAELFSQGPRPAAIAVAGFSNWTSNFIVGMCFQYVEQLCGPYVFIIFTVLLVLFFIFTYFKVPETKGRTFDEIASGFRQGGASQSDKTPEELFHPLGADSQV

SMILES	inhibition [1]	inhibition [2]	inhibition [3]
CC1(C)NC(N)=NC(=N)N1OCc1cc(Cl)c(Cl)cc1CON1C(=N)N=C(N)NC1(C)C	3.89%	2.37%	0.54%
Cc1ccccc1N1CCN(c2ccc(C(=O)NC(C)C)cn2)CC1	0.52%	-0.59%	-1.79%
Cn1cnc2nc(NCCc3ccccc3)nc(NCc3cccc4ccccc34)c21	0.91%	1.38%	-1.12%
CCN(CC)/C(=N\C(=N)NCCCCCCNC(=N)/N=C(\Nc1ccc(Cl)cc1)N(CC)CC)Nc1ccc(Cl)cc1	0.25%	-0.21%	-0.92%
Cc1nc2ccccc2c(=O)n1/N=C/c1ccccc1[N+](=O)[O-]	3%	1.45%	2.65%
Cc1nn(-c2ccccc2)c2c1C(c1ccc(C(C)C)cc1)N1C(=N2)N(Cc2ccccc2)c2ccccc21 (centres undefined)	4.28%	2.86%	1.85%
N#Cc1cccc(Nc2nccc(NCC(O)c3cccc(C(F)(F)F)c3)n2)c1 (centres undefined)	4.68%	3.25%	-3.38%
CC(C)NCc1cccc(-c2ccc(NC(=O)c3cccc(C#N)c3)cc2)c1	0.25%	0.74%	2.32%
Cc1[nH]c(C)c(-c2ccc(OCc3cccc(C(F)(F)F)c3)nc2)c(=O)c1Br	44.5%	64.4%	35%
O=C1C(=Cc2c(O)ccc3ccccc23)SC(=NCc2ccccc2)N1Cc1ccccc1	3.93%	2.01%	3.38%
CCCn1c(Sc2ccc(C#N)c([N+](=O)[O-])c2)nnc1-c1ccc(Cl)cc1	2.12%	3.28%	2.23%
CCCCCCCCc1c(C)nc(C)c(I)c1O	-1.12%	0.28%	-2.61%
COc1ccc(NC(=O)c2ccc(-c3cc(NC(=O)c4ccnc(N5CCCC5)c4)ccc3C)s2)cc1N1CCN(C)CC1	-1.75%	0.73%	-1.93%
